Experimental data as given in PubChem BioAssay (NCI).
Values joined by “and” are separate entries in the source; they are usually repeats but may differ in a detail not shown here. Equal values may be shown once. Compounds without any hit were thinned out: in the full panel of roughly 83,000, 20% have a hit.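 A percent growth of 40 corresponds to 60% growth inhibition; 0 means no net growth; -100 means all cells died. Active threshold: below 10.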 Unmarked numbers belong to inactive results. Active and inactive are the calls of the source.

What was measured:
Test in all cases: NCI-60 one-dose screen, 48 h (100 = growth as untreated, 0 = no growth, -100 = all killed)
Settings in all cases: 10 µM unless noted
SK-MEL-2 melanoma = tested on: SK-MEL-2 melanoma
EKVX NSCLC = tested on: EKVX NSCLC
SN12C renal = tested on: SN12C renal
UO-31 renal = tested on: UO-31 renal
TK-10 renal = tested on: TK-10 renal
ACHN renal = tested on: ACHN renal
CAKI-1 renal = tested on: CAKI-1 renal
A498 renal = tested on: A498 renal
CCRF-CEM leukemia = tested on: CCRF-CEM leukemia
MOLT-4 leukemia = tested on: MOLT-4 leukemia

Row | SMILES | growth (SK-MEL-2 melanoma) | growth (EKVX NSCLC) | growth (SN12C renal) | growth (UO-31 renal) | growth (TK-10 renal) | growth (ACHN renal) | growth (CAKI-1 renal) | growth (A498 renal) | growth (CCRF-CEM leukemia) | growth (MOLT-4 leukemia)
1 | COc1ccc2[nH]cc(-c3cc4nc(-c5cn(C)c6ncc(Br)cc56)cc(N)n4n3)c2c1 | -34.7% (active) | -82.7% (active) | -83.2% (active) | -69.1% (active) | -42.5% (active) | -97.6% (active) | -86.1% (active) | -51% (active) | -31% (active) | -27.5% (active)
2 | CCCn1c(NC(=O)c2cccc(C(N)=O)c2)nc2cc(CN3CCCCC3)ccc21 | 115% | 100% | 89% | 67.5% | 92.6% | 77.8% | 53.3% | 170% | 94.7% | 94.8%
3 | COc1ccc2[nH]c(O)c(N=NC(=O)c3ccc4nc(-c5ccc(Cl)cc5)[nH]c4c3)c2c1 | 109% | 90.1% | 70.7% | 95.6% | 111% | 104% | 93.6% | 166% | 25.7% | 15.7%
4 | O=C(N/N=C/c1c[nH]c2ccccc12)Nc1ccccc1Cl | 13.9% | 2.29% (active) | 0.991% (active) | 23.2% | 34.2% | 10.7% | 16.1% | -8.24% (active) | 9.84% (active) | 5.56% (active)
5 | Nc1cc(-c2c[nH]c3ccc(F)cc23)nc2cc(-c3c[nH]c4ccccc34)nn12 | -16.8% (active) | 7.95% (active) | 41.2% | 21.7% | 17.3% | 6.95% (active) | 1.64% (active) | 21.8% | -11.6% (active) | -9.73% (active)
6 | CN(C)c1nc(NCCNS(=O)(=O)c2ccc(C3=Nc4c(N)nc(N)nc4NC(c4ccc(C(F)(F)F)cc4)C3)cc2)nc(N2CCOCC2)n1 (stereo not given) | 21.8% | 38.3% | 48.1% | 74.1% | 68.9% | 77.3% | 37.1% | 94.8% | 21.8% | -5.12% (active)
7 | O=C1Nc2cc(-c3ccc(NS(=O)(=O)c4ccc(F)c(Cl)c4)cc3)ccc2/C1=C/c1ccc[nH]1 | 55.8% | 1.79% (active) | 55.3% | 35.6% | 54.5% | 6.04% (active) | 33% | 52.1% | 39.7% | 11.7%
8 | CCC1(OC(=O)c2ccccc2SSCCOC(=O)CCCCC2SCC3NC(=O)NC32)C(=O)OCc2c1cc1n(c2=O)Cc2cc3ccccc3nc2-1 (stereo not given) | 103% | 52.1% | 32.3% | 38.4% | 94.8% | 20.3% | 10.5% | 104% | 9.01% (active) | 21.8%
9 | COc1ccc(NC(=O)N/N=C/c2c[nH]c3ccccc23)cc1 | -10.7% (active) | 43.1% | 34.4% | 40.3% | 74.4% | 51.1% | 44% | 85.5% | 21% | 20.5%
10 | COc1c2c(cc3c1C(CCc1ccccc1)N(C)CC3)OCO2 (stereo not given) | -18.1% (active) | 16.1% | 8.61% (active) | 14.3% | 33.5% | 14.9% | 14.5% | -15.4% (active) | 14.2% | 8.71% (active)
11 | COc1cccc2nc(Nc3cccc(NC(=O)c4ccc(CN5CCN(C)CC5)c(C(F)(F)F)c4)c3)ccc12 | -87.8% (active) | -96.2% (active) | -90.5% (active) | -88.6% (active) | -93.1% (active) | -100% (active) | -100% (active) | -94.9% (active) | -44.4% (active) | -38.5% (active)
12 | COc1ccc(/C=C/C(=O)c2ccc(OC)c(S(N)(=O)=O)c2)c(C(F)(F)F)c1 | 60.8% | 14.5% | 8.16% (active) | 25.6% | 77.9% | 9.82% (active) | 24.7% | 195% | 2.27% (active) | -0.0099% (active)
13 | c1n[nH]cc1-c1nc2ccc3[nH]ncc3c2c2c1CC1(CC2)COC1 | 18.3% | 78.6% | 38.9% | 95.7% | 49.2% | 54.6% | 12.3% | 38.6% | 30.3% | 32.8%
14 | COc1cc(/C=C/C(=O)c2cnn(-c3cc(=O)[nH]c4ccc(Br)cc34)c2C)cc(OC)c1OC | -59.6% (active) | -57.8% (active) | -7.58% (active) | -80.7% (active) | 1.77% (active) | -34.9% (active) | -4.42% (active) | 6.24% (active) | -19.6% (active) | -12.3% (active)
15 | O=c1[nH]c2ccccc2cc1COc1ccc(Nc2nccc(-c3ccc(Cl)cc3)n2)cc1 | 99.6% | 104% | 100% | 98.7% | 111% | 84.9% | 87.5% | 118% | 103% | 102%
16 | O=C(c1cc2cc(OCCCN3CCC3)ccc2[nH]1)N1C[C@@H](CCl)c2c1cc(OCc1ccccc1)c1ccccc21 | -93.4% (active) | -46% (active) | -40.1% (active) | -84.6% (active) | -3.9% (active) | -96.8% (active) | -84.6% (active) | -25.3% (active) | -18.2% (active) | -15.4% (active)
17 | Cc1ccc(-c2cc(C(=O)N=Nc3c(O)[nH]c4ccc(F)cc34)c3ccccc3n2)cc1 | 107% | 29.8% | 18.1% | 77.5% | 106% | 42.8% | 62.9% | 187% | 92.4% | 65.3%
18 | COc1ccc(/C=C/C(=O)c2ccc(S(=O)(=O)NCCNc3nc(N(C)C)nc(N4CCOCC4)n3)cc2)cc1 | 94.9% | 81.1% | 91.6% | 74.5% | 114% | 104% | 73.2% | 89.2% | 80% | 34.7%
19 | NC1(c2ccc(-c3ccc4ncnc(NCc5ccccc5)c4c3)cn2)COC1 | 112% and 113% | 111% and 100% | 105% and 101% | 99.8% and 85.4% | 108% | 102% and 109% | 94.8% and 103% | 118% and 134% | 106% and 102% | 112% and 101%
20 | CN1CCN(C(=O)Oc2cc3c(c4ccccc24)[C@H](CCl)CN3C(=O)c2cc3cc(OCCCN4CCC4)ccc3[nH]2)[C@@H]2CSSC[C@H]21 | -83.7% (active) | -50.6% (active) | -75.8% (active) | -0.968% (active) | 11.7% | -22.8% (active) | 1.34% (active) | -18.7% (active) | -28% (active) | -9.2% (active)
21 | O=C(N/N=C/c1ccc(B(O)O)s1)c1[nH]c2ccc(Br)cc2c1-c1ccccc1 | -82.6% (active) | -98.8% (active) | -79.4% (active) | -76.3% (active) | -93.2% (active) | -100% (active) | -59.8% (active) | -88.3% (active) | -16.5% (active) | -8% (active)
22 | N#CC1=C(c2cccs2)Nc2c(c(-c3ccccc3)nn2-c2ccccc2)C12C(=O)Nc1ccc(Cl)cc12 (stereo not given) | 22.8% | 13.3% | 33.8% | 12.7% | 31.5% | 12.6% | 23.3% | 88.8% | 13.7% | 19.3%
23 | COc1ccc(N=Nc2c(N)nn3c(-c4ccc([N+](=O)[O-])cc4)ccnc23)cc1 | 106% | 97.5% | 92.7% | 97.1% | 113% | 107% | 88.9% | 114% | 92% | 96%
24 | Nc1nn2c(-c3cc4ccccc4oc3=O)ccnc2c1N=Nc1ccccc1 | 97.4% | 66.9% | 48.6% | 63.2% | 103% | 54.9% | 81.8% | 111% | 101% | 113%
